This test concerns HL-1. As to the kind of experiment: cardiomyocyte survival under oxidative or metabolic stress – cell-based, panel, H9c2 and HL-1, ATP luminescence, set 2, SAR follow-up (AID 651871).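 Further: cells exposed to stressor for 2 h before ATP readout; reference of the scale not given here.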 As to conditions: H9c2/HL-1 cardiomyocytes, 2-deoxyglucose stress, with 2-deoxyglucose, run 14, at 39.5 µM (top of the series).

`COc1ccc2c(c1OC)C(=O)N1c3ccccc3C(=O)N(Cc3cccc(Cl)c3Cl)C21` (stereo unspecified) displayed an activity (protection/inhibition) of 31.8%.

These data come from PubChem BioAssay AID651871 (Sanford-Burnham Center for Chemical Genomics, 2012).
